Broadly, the AC50 is the concentration at which the activity in the assay is half-maximal.

The results in this text go back to PubChem BioAssay (EPA / NIEHS).

Results filed as inconclusive are left out. Active and inactive are the calls of the source. How the source made its calls, unless noted: active means hit-call score of the fitted dose curve at least 0.9, where 1 is the maximum; inactive means score below 0.9.

Test [1] is described as follows: ACEA_ER_80hr: ACEA Biosciences xCELLigence Real-Time Cell Analysis on Estrogen Receptor Agonism for Proliferation (AID 2282667; active means hit-call score of the fitted dose curve at least 0.9, where 1 is the maximum). As to conditions: T47D proliferation, impedance (xCELLigence), 80 h. Put shortly: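 Estrogen-driven proliferation is captured as electrode impedance in T47D cells 80 h after compound addition. Test articles ran at 8 concentrations, 1:4 dilutions from 100 uM final, in two replicate plates.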

Test [2] is described as follows: ATG_CRE_CIS: Attagene CIS-FACTORIAL HepG2 Assay for human cAMP Responsive Element (CRE) binding protein 3 (AID 2282926). As to conditions: HepG2 CRE cis-reporter, Attagene multiplexed mRNA; actives raise or lower the signal. The procedure, abridged:
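Liver-derived HepG2, transfected with a CRE-containing reporter panel, exposed 24 h; transcript levels sized and quantified by capillary electrophoresis of labelled amplicons; signal changes either way referenced to vehicle.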

In test [3] the target is CCAAT/enhancer-binding protein beta (Homo sapiens) (UniProt P17676). Nature of the test: ATG_C_EBP_CIS: Attagene CIS-FACTORIAL HepG2 Assay for human CCAAT/Enhancer Binding Protein (C/EBP) beta (AID 2282927). As to conditions: HepG2 Attagene cis-factorial transcription factor reporter; actives raise or lower the signal. Put shortly:
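Transiently transfected HepG2 (MRTU library, endogenous TF-driven promoters); 24 h dosing; total RNA → oligo(dT) RT → PCR → 6-FAM primer extension → HpaI digest → CE; fit bidirectionally vs DMSO.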

The nature of test [4]: ATG_CMV_CIS: Attagene CIS-FACTORIAL HepG2 Assay for human CMV (Internal Marker) (AID 2282928).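 Further: endpoint acts as a background internal control marker rather than a target.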 Particulars: HepG2 CMV promoter reporter, transcription factor profiling; actives raise or lower the signal. Put shortly: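 Fluorescence intensity of RT-PCR-derived reporter fragments, resolved by capillary electrophoresis, gives the signal. HepG2 liver cells bearing transfected cis-element reporters were treated 24 h; activity in either direction was fit relative to DMSO-treated controls.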

The nature of test [5]: ATG_DR4_LXR_CIS: Attagene CIS-FACTORIAL HepG2 Assay for human Liver X Receptor (LXR), DR4 submotif (AID 2282929). As to conditions: HepG2 Attagene DR4 cis-reporter, mRNA transcription; actives raise or lower the signal. Put shortly:
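Fluorescence intensity of labelled reporter cDNA fragments, separated by capillary electrophoresis, gives the signal. HepG2 cells bearing cis-regulated reporter constructs were treated 24 h; activity fitted bidirectionally relative to DMSO negative control.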

The target in test [6] is Aryl hydrocarbon receptor (Homo sapiens) (UniProt P35869). The test can be described thus: ATG_Ahr_CIS: Attagene CIS-FACTORIAL HepG2 Assay for human Aryl Hydrocarbon Receptor (Ahr) (AID 2282930). As to conditions: HepG2 AhR cis-factorial reporter transcription; actives raise or lower the signal. The procedure, abridged:
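Read-out: reporter mRNA quantified by RT-PCR with fluorescent primer extension and capillary electrophoresis. Human HepG2 liver cells carried transfected cis-promoter reporter units and were exposed to chemical for 24 h; gain or loss fitted relative to DMSO.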

Test [7] can be described thus: ATG_AP_1_CIS: Attagene CIS-FACTORIAL HepG2 Assay for human Activator Protein 1 (AP-1) (AID 2282931). Particulars: HepG2 Attagene cis-factorial AP-1 reporter mRNA; actives raise or lower the signal. The procedure, abridged:
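Multiplexed HepG2 reporter assay, 24 h dosing. mRNA induction detected by RT-PCR plus capillary electrophoresis. Activity fitted in both directions against DMSO.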

Test [8] can be described thus: ATG_AP_2_CIS: Attagene CIS-FACTORIAL HepG2 Assay for human Activator Protein 2 (AP-2) (AID 2282932). Particulars: HepG2 AP-2 cis-reporter, Attagene transcription factor profiling; actives raise or lower the signal. Put shortly:
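Read-out: fluorescent reporter mRNA via RT-PCR and capillary electrophoresis, 24 h post-dose in transiently transfected HepG2. Endogenous factors drive cis-promoter reporters; gain or loss of signal fitted bidirectionally against DMSO.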

Test [9] is described as follows: ATG_BRE_CIS: Attagene CIS-FACTORIAL HepG2 Assay for human Bone Morphogenetic Protein (BMP) Response Element (BRE) (AID 2282933). Particulars: HepG2 BMP response element reporter, Attagene transcription factor profiling; actives raise or lower the signal. The procedure, abridged: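 Endogenous transcription factor activity read in transiently transfected HepG2 cells after 24 h chemical exposure. Bidirectional curve fitting against DMSO; readout is reporter transcript level by RT-PCR with capillary electrophoresis of labelled products.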

Test [10] concerns the target Retinoic acid receptor alpha (Homo sapiens) (UniProt P10276). Nature of the test: ATG_DR5_RAR_CIS: Attagene CIS-FACTORIAL HepG2 Assay for human Retinoic Acid Receptor Alpha (RARE), DR5 submotif (AID 2282934).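 On AC50: reporter responds to endogenous RAR alpha beta and gamma in HepG2 not RARA alone.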 Particulars: HepG2 Attagene cis-factorial RARE DR5 reporter, mRNA; actives raise or lower the signal. The procedure, abridged:
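Read-out: DR5-driven reporter transcript measured by RT-PCR, 6-FAM primer extension, HpaI digest and capillary electrophoresis. Human HepG2 liver cells carry transiently transfected cis-element reporter constructs; dosing lasts 24 h. Gain or loss of signal fitted against DMSO baseline.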

Sequence of Aryl hydrocarbon receptor (Homo sapiens) (P35869 whole entry, looked up): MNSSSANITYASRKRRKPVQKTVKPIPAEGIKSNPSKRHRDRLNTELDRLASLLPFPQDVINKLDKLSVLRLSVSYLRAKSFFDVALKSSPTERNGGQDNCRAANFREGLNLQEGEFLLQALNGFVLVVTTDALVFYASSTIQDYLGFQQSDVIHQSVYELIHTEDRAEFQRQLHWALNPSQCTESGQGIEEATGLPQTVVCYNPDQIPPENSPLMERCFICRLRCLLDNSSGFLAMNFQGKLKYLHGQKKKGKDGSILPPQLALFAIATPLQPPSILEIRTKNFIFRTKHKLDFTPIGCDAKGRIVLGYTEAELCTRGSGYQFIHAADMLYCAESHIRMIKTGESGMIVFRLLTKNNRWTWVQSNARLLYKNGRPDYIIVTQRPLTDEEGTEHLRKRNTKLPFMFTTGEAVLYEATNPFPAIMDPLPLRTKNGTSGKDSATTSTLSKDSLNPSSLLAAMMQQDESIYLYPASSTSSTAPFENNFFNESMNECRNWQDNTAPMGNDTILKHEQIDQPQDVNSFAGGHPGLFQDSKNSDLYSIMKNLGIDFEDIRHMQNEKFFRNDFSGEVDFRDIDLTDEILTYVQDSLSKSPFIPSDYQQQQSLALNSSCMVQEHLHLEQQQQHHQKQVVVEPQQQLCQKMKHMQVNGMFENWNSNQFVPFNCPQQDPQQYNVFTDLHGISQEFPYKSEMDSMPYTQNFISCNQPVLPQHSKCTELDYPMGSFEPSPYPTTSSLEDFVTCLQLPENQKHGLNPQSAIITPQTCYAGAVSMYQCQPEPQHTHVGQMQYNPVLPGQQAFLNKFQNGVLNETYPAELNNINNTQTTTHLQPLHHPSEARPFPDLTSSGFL
Sequence of Retinoic acid receptor alpha (Homo sapiens) (P10276 whole entry, looked up): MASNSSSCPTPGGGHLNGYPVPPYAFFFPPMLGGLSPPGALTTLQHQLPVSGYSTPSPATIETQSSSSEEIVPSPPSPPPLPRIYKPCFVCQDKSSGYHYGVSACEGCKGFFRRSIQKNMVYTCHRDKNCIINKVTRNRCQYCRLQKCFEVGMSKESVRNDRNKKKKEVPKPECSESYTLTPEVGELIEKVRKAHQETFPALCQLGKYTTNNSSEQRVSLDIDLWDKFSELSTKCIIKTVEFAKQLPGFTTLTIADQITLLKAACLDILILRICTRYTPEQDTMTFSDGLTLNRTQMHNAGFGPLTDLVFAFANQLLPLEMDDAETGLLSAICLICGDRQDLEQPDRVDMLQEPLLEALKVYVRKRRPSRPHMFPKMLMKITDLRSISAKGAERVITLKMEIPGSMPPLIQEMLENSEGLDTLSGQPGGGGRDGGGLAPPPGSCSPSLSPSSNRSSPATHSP
Sequence of CCAAT/enhancer-binding protein beta (Homo sapiens) (P17676 whole entry, looked up): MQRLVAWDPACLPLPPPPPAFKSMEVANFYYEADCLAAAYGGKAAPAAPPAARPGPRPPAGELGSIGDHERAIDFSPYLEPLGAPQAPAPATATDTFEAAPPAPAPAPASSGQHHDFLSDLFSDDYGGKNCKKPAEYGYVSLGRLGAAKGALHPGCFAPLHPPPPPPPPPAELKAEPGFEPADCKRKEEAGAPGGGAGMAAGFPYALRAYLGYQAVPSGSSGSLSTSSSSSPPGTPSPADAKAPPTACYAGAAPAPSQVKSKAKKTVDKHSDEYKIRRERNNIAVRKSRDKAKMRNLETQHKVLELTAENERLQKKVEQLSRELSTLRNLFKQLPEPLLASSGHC

Take `CC(C)=CCl`: the outcome in test [1], in [2], in [3], in test [4], in test [5] and in [6] was inactive. Besides, the result in [7], in test [8], in test [9] and in test [10] was inactive.
On to `Cc1ccc([N+](=O)[O-])cc1N`, for which the molecule was called inactive in test [1], in test [2], in test [3], in test [4], in test [5] and in test [8]. For the same molecule, in test [9], the outcome was inactive. The AC50 in test [6] was 1.51 µM (active).
For `C=CC(=O)OCCCCCCCC(C)C`, the call in test [1], in test [4], in [6], in [7], in test [8] and in [9] was inactive. In addition, the AC50 in test [2] is 77.2 µM (active); in test [3], 63.1 µM (active); in [5], 160 µM (active); in test [10] it was 70.5 µM (active).
As to `COC(=O)c1ccc(C(=O)OC)c(C(=O)OC)c1`, the outcome in test [1], in [2], in test [3], in test [4], in test [5] and in test [6] was inactive. Moreover, the molecule was called inactive in [7], in test [8], in test [9] and in test [10].
For `CC(=O)c1ccccc1O`, the molecule was classed as inactive in test [1], in test [2], in [3], in test [4], in [5] and in test [6]. The call in [7], in test [8], in test [9] and in test [10] was inactive.
As for `CC(Cl)COP(=O)(OCC(C)Cl)OCC(C)Cl` (centres undefined), the molecule was classed as inactive in test [1], in test [2], in test [3], in test [4], in [5] and in [6]. For the same molecule, the molecule was classed as inactive in test [7], in [8], in test [9] and in test [10].
Take `Clc1cc(Cl)c(Cl)c(Cl)c1Cl`: the result in test [1], in test [2], in [3], in test [5], in test [6] and in [7] was inactive. For the same molecule, the molecule was called inactive in [8], in test [9] and in [10]. Also, the AC50 in [4] was 50.7 µM (active).
Turning to `CCCCNS(=O)(=O)c1ccc(C)cc1`, the result in test [1], in test [2], in test [3], in [4], in test [5] and in test [6] was inactive. The outcome in test [7], in test [8], in [9] and in [10] was inactive.
For `N#Cc1ccc(C2CCCc3cncn32)cc1` (centres undefined), the AC50 in test [1] was 0.829 µM (active). The outcome in test [2], in [3], in test [4], in test [5], in test [7] and in [8] was inactive. The outcome in [9] and in test [10] was inactive.
As to `C=Cc1ccc(OC(C)=O)cc1`, the outcome in test [1], in test [2], in test [3], in [5], in test [6] and in test [8] was inactive. The molecule was called inactive in [9] and in [10]. Further, the AC50 in [4] is 13.1 µM (active).
For `CC1(C)[C@@H]2CC[C@@]1(C)C(=O)C2`, the result in test [1], in [2], in test [3], in test [4], in test [5] and in test [6] was inactive. Moreover, the molecule was classed as inactive in [8], in [9] and in test [10].
Take `CC1C(C)(C)C2=C(C(=O)CCC2)C1(C)C` (centres undefined): the result in test [1], in test [2], in test [3], in test [4], in [5] and in test [7] was inactive. Moreover, the call in [8], in test [9] and in test [10] was inactive.
On to `CCCCCOC(=O)CCCCC`, for which the molecule was called inactive in test [1], in test [2], in test [3], in [4], in test [5] and in test [6]. The outcome in test [8], in test [9] and in test [10] was inactive.
Take `CC(C)[N+](C)(CCOC(=O)C1c2ccccc2Oc2ccccc21)C(C)C`: the call in test [1], in [2], in [3], in test [4], in test [5] and in [6] was inactive. Further, the call in test [8], in [9] and in [10] was inactive.
As for `O=C(Cl)c1ccc(C(=O)Cl)cc1`, the call in test [1], in test [2], in [3], in [4], in test [5] and in test [6] was inactive. Also, the molecule was called inactive in test [8], in [9] and in [10].
Take `CCCCOCC(C)O` (centres undefined): the AC50 in test [1] was 0.129 µM (active). In addition, the call in test [2], in test [3], in test [4], in test [5], in test [6] and in [8] was inactive. The call in test [9] and in test [10] was inactive.
For `CC(C)(C)NC(=O)[C@H]1CC[C@H]2[C@@H]3CC[C@H]4NC(=O)C=C[C@]4(C)[C@H]3CC[C@]12C`, the result in [1], in [2], in test [3], in [4], in test [5] and in test [6] was inactive. For the same molecule, the outcome in test [8], in test [9] and in [10] was inactive.
